From PubChem BioAssay
Shown are actives, neighbours in structure and some others; about 1.5% of the full set was active somewhere.
sPLA2-III inh: Blocks human group III sPLA2 activity. Q9NZ20. QFRET BODIPY PC-A2 liposome hydrolysis, fluorescence. inhibition, % at 12.2 µM. 370,000 tested, 0.56% active. AID 743126;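 active means inhibition above mean plus 3 SD of compounds lying within the high and low control bounds, cut at about 19% in these data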;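 further: 0% = median of test compound wells and 100% = no enzyme DMSO wells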
Target sequence (Q9NZ20 whole entry, looked up): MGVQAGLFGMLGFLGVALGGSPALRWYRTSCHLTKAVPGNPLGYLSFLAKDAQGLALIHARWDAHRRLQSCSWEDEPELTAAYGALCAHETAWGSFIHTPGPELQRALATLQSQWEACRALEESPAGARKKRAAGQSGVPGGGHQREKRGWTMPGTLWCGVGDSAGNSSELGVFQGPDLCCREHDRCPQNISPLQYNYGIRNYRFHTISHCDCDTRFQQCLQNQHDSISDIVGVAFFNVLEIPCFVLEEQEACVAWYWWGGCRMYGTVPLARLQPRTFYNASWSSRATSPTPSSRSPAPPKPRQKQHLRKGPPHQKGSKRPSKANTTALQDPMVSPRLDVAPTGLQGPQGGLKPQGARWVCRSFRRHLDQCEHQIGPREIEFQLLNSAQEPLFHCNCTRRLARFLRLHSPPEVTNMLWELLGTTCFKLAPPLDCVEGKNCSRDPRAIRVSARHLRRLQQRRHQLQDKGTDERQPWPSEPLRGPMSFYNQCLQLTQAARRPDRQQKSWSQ
AI-2 QS modul: Vibrio harveyi AI-2 quorum sensing modulation | Vibrio harveyi JMH597 AI-2 luminescence/OD600 ratio, 9 h; hits give low values; strain lacks LuxN and CqsS sensors; 0 = neutral-control median | activity change, % at 7.5 µM | 300,000 tested, 0.4% active | AID 2094; in the data active means activity change below about -75%, passing the limit was not always enough;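 further: luminescence divided by OD600 gain over 9 h not by final OD600 alone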
Rin1-Abl PPI inh: human Rin1-Abl interaction inhibition; P00519+Q13671; TR-FRET Rin1/Abl binding, biochemical; inhibition, % at 7.35 µM; 360,000 tested, 0.4% active; AID 588664; in the data active means inhibition above about 5%, passing the limit was not always enough
ARNT TACC3 PPI: disruptors of human ARNT/TACC3 interaction; 390,000 tested, 0.66% active; AlphaScreen His-ARNT PAS-B/GST-TACC3 binding, luminescence; TACC3 fragment carries E629A point mutation; inhibition, % at 9.99 µM; AID 623870;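 active means mean inhibition of replicates at least 50% and at least half of replicates each reaching 50%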;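 further: 0% = complete ARNT plus TACC3 wells and 100% = ARNT alone without TACC3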
Rin1 Abl conf: confirmation of inhibitors of human Rin1-Abl interaction | shares compounds with Rin1-Abl PPI inh | TR-FRET Rin1-Abl binding, purified proteins | inhibition, % at 7.35 µM | 1,300 tested, 49% active | AID 602124
GFP quencher: quenches GFP fluorescence, counter-screen for Rin1-Abl inhibitors; shares compounds with Rin1-Abl PPI inh; inhibitors/quenchers counterscreen; inhibition, % at 6.75 µM; 1,300 tested, 8.5% active; AID 602125;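 further: ABL1-eGFP fusion protein alone without its partner RIN1-SBP; 0% = protein with vehicle and 100% = wells lacking protein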
An asterisk follows results filed as active; nt = no result shown. Unless noted, no stated cut-off is given here; in the data, active means inhibition above about 6.5%; inactive means the rest.

SMILES	sPLA2-III inh	AI-2 QS modul	Rin1-Abl PPI inh	ARNT TACC3 PPI	Rin1 Abl conf	GFP quencher
CC(C)(C)c1ccc(OCc2ccc(C(=O)N/N=C/c3ccc(O)c(O)c3)cc2)cc1	5	10	8.2*	-2	8.8*	2
C[C@H](CO)N1C[C@H](C)[C@H](CN(C)Cc2ccc3c(c2)OCO3)Oc2ccc(NC(=O)Cn3cnnn3)cc2C1=O	nt	nt	nt	4	nt	nt
COc1cccc(C(=O)Oc2ccc(/C=N/Nc3ccc(C(=O)O)cc3)cc2OC)c1	-64	41	-5	12	nt	nt
O=C([C@H]1[C@H](CO)[C@H]2Cn3c(ccc(-c4cccc(F)c4)c3=O)[C@H]2N1Cc1cocn1)N1CCCCC1	nt	nt	nt	0	nt	nt
O=C(Nc1ccn(CCCN2CCC(N3CCOCC3)CC2)c(=O)n1)OCc1ccccc1	7	nt	11*	nt	6.9*	-1
O=C1CC(C(=O)Nc2ccccc2)C2(CCCC2)O1 (stereo not drawn)	0	24	7.7*	30	-2	-1
CC(C)N(C)c1ncnc2c1ncn2[C@H]1CN(Cc2ccc(Cl)cc2)C[C@@H](CO)O1	-11	nt	6.2*	nt	6.3*	-1
CC(c1ccccc1)N1C(=O)c2cccnc2C1=O (stereo not drawn)	-2	23	-4	9	nt	nt
COc1cccc(C(NC(C)=O)c2ccc3cccnc3c2O)c1 (stereo not drawn)	1	nt	6.7*	100*	9.6*	2
C[C@@H]1CN([C@H](C)CO)C(=O)c2cccc(NS(=O)(=O)c3cn(C)cn3)c2O[C@@H]1CN(C)Cc1ccc(-c2ccccc2)cc1	nt	nt	nt	-7	nt	nt
CCN(CC)c1ccc(S(=O)(=O)N2CCOCC2)cc1NC(=O)C1CC1	11	nt	9.4*	4	-2	-1
Cc1c(NC(=O)CSc2ncccn2)c(=O)n(-c2ccccc2)n1C	-4	-15	5.4*	6	2	-1
O=C(Nn1cnc2ccccc2c1=O)c1ccc(Br)cc1	0	-62	13*	-9	-1	-1
C[C@@H]1CN([C@@H](C)CO)C(=O)c2cc(C#CCN(C)C)cnc2O[C@H]1CN(C)C(=O)NC1CCCCC1	nt	nt	nt	-9	nt	nt
Cc1ccc(S(=O)(=O)N(C)C[C@H]2Oc3ccc(NC(=O)NC4CCCCC4)cc3C(=O)N([C@H](C)CO)C[C@@H]2C)cc1	nt	nt	nt	-2	nt	nt
CC(=O)Nc1ccccc1NC(=O)C/C(C)=N/NC(=O)c1ccccn1	3	-1	1	nt	nt	nt
Cc1nn(CC(=O)Nc2ccc3c(c2)nc2n3CCOC2)c(=O)c2ccccc12	8	-22	10*	2	-1	1
CCNC(=O)C[C@H]1CC[C@@H]2[C@H](COc3ccc(NC(=O)c4ccc5c(c4)OCO5)cc3C(=O)N2C)O1	nt	nt	nt	5	nt	nt
CCOc1ccc(/C=N/Nc2cc(N3CCOCC3)ncn2)c(O)c1	10	nt	8.3*	nt	2	2
CCCCC(=O)NC(c1ccc(C(C)C)cc1)c1ccc2cccnc2c1O (stereo not drawn)	13	26	1	-13	nt	nt
COc1cccc(/C=N/NC(=O)C(c2ccncc2)N2CCOCC2)c1 (stereo not drawn)	3	12	2	nt	nt	nt
O=C(C[C@@H]1C=C[C@@H](NC(=O)Nc2ccc3c(c2)OCO3)[C@H](CO)O1)NCc1ccc(Cl)cc1	nt	nt	nt	16	nt	nt
O=C(C[C@@H]1C=C[C@H](NC(=O)C2CC2)[C@H](CO)O1)Nc1ccccc1	nt	nt	nt	-2	nt	nt
Fc1cccc(CSc2nc3ccncc3[nH]2)c1	-14	-25	5	-4	nt	nt
Cn1c(=O)c2c(nc(NCc3ccco3)n2Cc2ccccc2Cl)n(C)c1=O	5	12	7.1*	1	6.7*	0
SMILES	sPLA2-III inh	AI-2 QS modul	Rin1-Abl PPI inh	ARNT TACC3 PPI	Rin1 Abl conf	GFP quencher
C[C@@H]1CN([C@H](C)CO)S(=O)(=O)c2ccc(-c3cccc(F)c3)cc2O[C@H]1CN(C)C(=O)C1CC1	nt	nt	nt	12	nt	nt
Cc1cc2c(N)cccc2nn1	-16	0	12*	31	-7	1
Cc1ccc(C)c(NC(=O)C2C3C=CC(O3)C2C(=O)O)c1 (stereo not drawn)	8	2	7.6*	-4	0	0
C[C@H]1CN([C@@H](C)CO)S(=O)(=O)c2ccc(C#CC3CCCCC3)cc2O[C@@H]1CN(C)C	nt	nt	nt	10	nt	nt
CCC(=O)N[C@@H]1CC[C@@H](CC(=O)NCC2CCCCC2)O[C@H]1CO	nt	nt	nt	4	nt	nt
CC(C)C(=O)N1C2CCC1CC(O)(c1ccc(F)cc1)C2 (stereo not drawn)	-1	12	7.0*	-2	1	1
O=C(CSc1nc2ccccc2c(=O)[nH]1)Nc1ccc(S(=O)(=O)N2CCCC2)cc1	-25	23	8.9*	1	5	2
Oc1ccc(/C=N/Nc2cccc(Cl)n2)c(O)c1	-45	7	8.1*	40	2	1
